# According to PubChem BioAssay (NCATS):
# Several values for one entry are separate records, joined by “and”; a condition that tells them apart may be missing. Equal values may be shown once. Records with an inconclusive call do not appear. A call without a number means that no potency is given here. Activity calls are given as the source filed them. Unless noted, calls come from the whole dose curve; as a rule, active = well fitted curve in the direction sought with a large enough effect; inconclusive = small, poorly fitted or top-dose-only effect, or another doubt; inactive = no such curve, though single readings can be large; an effect the other way counts as inactive or inconclusive.
# How the values were obtained:
# [1] = Cell Viability - SH-SY5Y (AID 544); settings: SH-SY5Y neuroblastoma cell viability; viability change, negative = cytotoxic: at 92.2 µM (top of the series);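 note: cells exposed to compound for 40 hours; nearly all actives have a fitted effect of over 55% in size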
# Outline: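 SH-SY5Y human neuroblastoma cells (1500/well) incubated 5 h, then compound-treated 40 h at 37 °C in complete medium. Viability read as intracellular ATP by CellTiter-Glo luminescence after 20 min; AC50 from Hill-equation fits of qHTS concentration-response.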
# [2] = Cell Viability - Renal Proximal Tubule (AID 545); settings: renal proximal tubule cells viability, primary cells of rat origin; activity change, negative = cytotoxicity: at 91.7 µM (top of the series);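 note: cells exposed to compound for 40 hours; nearly all actives have a fitted effect of over 40% in size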
# Outline: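 Luminescent ATP signal (CellTiter-Glo) served as the viability read-out after 40 hr compound exposure of freshly isolated rat proximal tubule cells at 37 °C. Concentration-dependent ATP loss was fitted with the Hill equation to give AC50.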
# [3] = Cell Viability - LYMP2-001 (AID 921); note: nearly all actives have a fitted effect of over 70% in size
# Outline: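 Steps: seed 2500 lymphoblastoid cells/well; 5 hr, 37 C; add compound; 24 hr, 37 C; CellTiter-Glo reagent, 30 min room temperature; read luminescence. Concentration-response modeled by Hill equation for AC50.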
# [4] = Cell Viability - LYMP2-005 (AID 967)
# Outline: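 Acute cytotoxicity is scored as a concentration-dependent drop in intracellular ATP in human lymphoblastoid LYMP2-005 cells after 24 h compound treatment. ATP is quantified by luciferase luminescence, and AC50 is derived by Hill-equation modelling.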
# [5] = Cell Viability - LYMP2-017 (AID 972); note: nearly all actives have a fitted effect of over 55% in size
# Outline: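 LYMP2-017 human lymphoblastoid cells (2500/well) settled 5 hr at 37 C, then exposed to compound 24 hr at 37 C in complete medium. Viability taken as intracellular ATP by CellTiter-Glo luminescence after 30 min at RT; AC50 from Hill fits.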
# [6] = Cell Viability - LYMP2-019 (AID 973); note: nearly all actives have a fitted effect of over 55% in size
# Outline: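 Human lymphoblastoid LYMP2-019 cells (2500/well) preincubated 5 h at 37 C, then treated 24 h at 37 C in complete medium. Viability by CellTiter-Glo ATP luminescence after 30 min at room temperature; AC50 from Hill fits.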
# [7] = Cell Viability - LYMP2-021 (AID 974);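 note: compound exposure lasts 24 hours at 37 °C; nearly all actives have a fitted effect of over 55% in size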
# Outline: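 Human lymphoblastoid LYMP2-021 cells, 2500/well in complete medium, treated 24 hours at 37 C. Intracellular ATP by CellTiter-Glo luminescence (30 min, RT); AC50 from Hill fits of concentration-response.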
# [8] = Cell Viability - LYMP2-006 (AID 978); note: nearly all actives have a fitted effect of over 60% in size
# Outline: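 Cells are seeded at 2500 per well and rested 5 hr at 37 C. Compounds are added across a concentration series for 24 hr at 37 C, after which ATP is quantified by luciferase luminescence.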
# [9] = Cell Viability - LYMP2-010 (AID 981); note: nearly all actives have a fitted effect of over 55% in size
# Outline: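 Human lymphoblastoid LYMP2-010 cells (2500/well) treated 24 h at 37 C in complete medium; viability read as intracellular ATP by CellTiter-Glo luminescence. AC50 from Hill fits of concentration-response data; tetraoctylammonium bromide positive control.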
# [10] = Cell Viability - LYMP2-012 (AID 982)
# [11] = Cell Viability - LYMP2-024 (AID 988); note: nearly all actives have a fitted effect of over 60% in size
# Outline: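 Human lymphoblastoid LYMP2-024 cells (2500/well) rested 5 hr, then treated with compound for 24 hr at 37 C in complete medium. Viability was measured as intracellular ATP by CellTiter-Glo luminescence. AC50 values came from Hill-equation fits.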
# [12] = biological target: Glucocorticoid receptor (Homo sapiens) (UniProt P04150); assay: qHTS assay for small molecule agonists of glucocorticoid receptor signaling (AID 588532; active = well fitted curve in the direction sought with a large enough effect in the signal ratio, with a control signal flat; the % refers to the signal ratio); settings: HeLa MMTV-bla, beta-lactamase ratio, agonist, 18 h; stronger effect = higher value; percent of dexamethasone control, DMSO zero
# Sequence of Glucocorticoid receptor (Homo sapiens) (P04150 whole entry, looked up): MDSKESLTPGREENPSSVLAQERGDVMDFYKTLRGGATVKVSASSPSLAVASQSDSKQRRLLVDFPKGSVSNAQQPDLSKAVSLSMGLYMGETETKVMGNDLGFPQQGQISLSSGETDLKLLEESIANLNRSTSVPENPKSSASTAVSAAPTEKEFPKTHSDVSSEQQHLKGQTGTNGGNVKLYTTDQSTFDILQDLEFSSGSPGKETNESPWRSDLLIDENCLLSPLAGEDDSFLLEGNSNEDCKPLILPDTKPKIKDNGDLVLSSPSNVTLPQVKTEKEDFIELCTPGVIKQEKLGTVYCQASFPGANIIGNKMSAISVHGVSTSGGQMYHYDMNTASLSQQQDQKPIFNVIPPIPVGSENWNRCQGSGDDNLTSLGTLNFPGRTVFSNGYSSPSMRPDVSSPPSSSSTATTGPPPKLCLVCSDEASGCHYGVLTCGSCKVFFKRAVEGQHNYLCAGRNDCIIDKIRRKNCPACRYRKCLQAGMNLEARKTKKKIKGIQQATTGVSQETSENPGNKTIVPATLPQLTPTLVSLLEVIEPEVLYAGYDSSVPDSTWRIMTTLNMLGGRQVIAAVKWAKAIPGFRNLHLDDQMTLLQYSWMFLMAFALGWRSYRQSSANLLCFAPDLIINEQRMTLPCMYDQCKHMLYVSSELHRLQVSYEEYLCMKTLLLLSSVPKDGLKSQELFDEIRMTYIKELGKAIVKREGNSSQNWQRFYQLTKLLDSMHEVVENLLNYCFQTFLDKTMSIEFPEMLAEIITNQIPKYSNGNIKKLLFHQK
# Outline: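 Agonist-mode qHTS: GRE-driven beta-lactamase in HeLa cells exposed 18 h to titrated compounds (up to 92 uM), then CCF4 ratio read after 2 h at RT; Hill-fitted EC50, efficacy relative to 0.1 uM dexamethasone.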
# [13] = qHTS assay for small molecule agonists of retinoid X receptor alpha signaling (AID 588544; calls by dose curve); settings: HEK293T RXRa-UAS-bla, beta-lactamase reporter, 18 h; 530 nm emission
# [14] = biological target: Retinoic acid receptor RXR-alpha (Homo sapiens) (UniProt P19793); assay: as above
# Sequence of Retinoic acid receptor RXR-alpha (Homo sapiens) (P19793 whole entry, looked up): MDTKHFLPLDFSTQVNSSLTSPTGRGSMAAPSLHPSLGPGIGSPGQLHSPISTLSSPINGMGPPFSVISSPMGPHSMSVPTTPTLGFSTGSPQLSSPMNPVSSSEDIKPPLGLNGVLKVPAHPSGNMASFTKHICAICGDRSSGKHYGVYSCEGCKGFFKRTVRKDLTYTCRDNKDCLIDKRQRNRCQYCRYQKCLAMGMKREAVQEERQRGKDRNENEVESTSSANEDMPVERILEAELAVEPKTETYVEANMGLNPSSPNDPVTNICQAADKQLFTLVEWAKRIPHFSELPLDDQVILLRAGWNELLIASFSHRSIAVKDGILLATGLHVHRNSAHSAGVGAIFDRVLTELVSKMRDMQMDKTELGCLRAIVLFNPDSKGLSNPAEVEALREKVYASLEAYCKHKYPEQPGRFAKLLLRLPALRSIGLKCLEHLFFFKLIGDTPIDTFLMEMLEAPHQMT
# [15] = biological target: Thyroid hormone receptor beta (Homo sapiens) (UniProt P10828); assay: qHTS assay for small molecule agonists of thyroid hormone receptor beta signaling (AID 588545; calls by dose curve)
# Sequence of Thyroid hormone receptor beta (Homo sapiens) (P10828 whole entry, looked up): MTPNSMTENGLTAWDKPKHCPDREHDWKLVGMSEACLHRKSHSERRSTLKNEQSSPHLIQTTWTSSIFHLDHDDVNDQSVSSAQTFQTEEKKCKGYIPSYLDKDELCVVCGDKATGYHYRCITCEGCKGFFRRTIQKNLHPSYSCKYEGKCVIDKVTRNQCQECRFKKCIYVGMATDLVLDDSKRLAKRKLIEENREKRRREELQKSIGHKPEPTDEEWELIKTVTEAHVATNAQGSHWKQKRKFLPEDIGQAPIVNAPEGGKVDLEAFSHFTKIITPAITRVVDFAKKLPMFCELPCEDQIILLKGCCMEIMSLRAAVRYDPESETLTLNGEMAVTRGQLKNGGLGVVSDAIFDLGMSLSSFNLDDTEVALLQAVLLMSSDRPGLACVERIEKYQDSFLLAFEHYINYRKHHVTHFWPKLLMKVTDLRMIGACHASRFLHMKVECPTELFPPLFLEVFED
# Outline: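 Stimulation of a TR-driven beta-lactamase reporter was quantified in GripTite HEK 293 cells. Compound series ran for 18 hrs; curves were normalized to T3 and DMSO controls and fitted to yield EC50.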
# [16] = qHTS assay for small molecule activators of the p53 signaling pathway (AID 651743; active = well fitted activation curve with a large enough effect in the signal ratio, not every such curve was filed as active; the % refers to the signal ratio); settings: HCT-116 p53RE-bla, beta-lactamase FRET ratio, 16 h; activation: stronger effect = higher value
# Outline: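 Read-out is fluorescence intensity from the LiveBLAzer B/G FRET substrate, added for 2 hours at room temperature after HCT-116 p53RE-bla cells had been incubated with compounds for 16 hours at 37 C.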
# [17] = qHTS assay for small molecule disruptors of the mitochondrial membrane potential - 1 hr assay (AID 651754; calls by dose curve; note: nearly all actives have a fitted effect of over 35% in size; note: potency is the fitted concentration of half-maximal effect)
# Outline: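 HepG2 cells, attached overnight, were exposed to compound for 1 hr at 37C, then stained 30 min with a potentiometric dye. Ratio of red aggregate (590nm) to green monomer (535nm) fluorescence reports membrane potential; collapse shifts signal toward green.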
# [18] = qHTS assay for small molecule disruptors of the mitochondrial membrane potential - 5 hr assay (AID 651755; calls by dose curve; note: nearly all actives have a fitted effect of over 40% in size; note: potency is the fitted concentration of half-maximal effect)
# Outline: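 HepG2, 2,000 cells/well, overnight attach; cpd or DMSO 5 hr, 37C/5% CO2; Mito-MPS 30 min 37C; fluor 490/535 + 540/590 nm.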
# [19] = qHTS assay for small molecule agonists of the antioxidant response element (ARE) signaling pathway measured by Nrf2-dependant transcriptional activity (AID 720636; active = well fitted curve in the direction sought with a large enough effect in the repeat runs; an effect the other way counts as inactive or inconclusive;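 note: HepG2 cells with an ARE-driven luciferase reporter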)
# Outline: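 Cells: ARE-luc HepG2 with Nrf2-responsive luciferase. Medium contained 1% dialyzed FBS. Compound exposure lasted 16 hr at 37 C and 5% CO2, followed by ONE-Glo luciferase detection.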
# [20] = MultiTox-Fluor Cytotoxicity Assay - LYMP1-001 - Live Cells (AID 947)
compound,measurement,setting,value
CCCCCCCCC1CO1 (stereo not drawn),Potency,[1],inactive
same,Potency,[2],inactive
same,Potency,[3],inactive
same,Potency,[4],inactive
same,Potency,[5],inactive
same,Potency,[6],inactive
same,Potency,[7],inactive
same,Potency,[8],inactive
same,Potency,[9],inactive
same,Potency,[10],inactive
same,Potency,[11],inactive
same,activation,[12],-2.27% (inactive)
same,max response,[13],-17.5%
same,Potency,[14],inactive
same,Potency,[15],inactive
same,activation,[16],-2.83% (inactive)
same,Potency,[17],inactive
same,Potency,[18],inactive
same,Potency,[19],inactive
Cc1ccccc1OCC1CO1 (stereo not drawn),Potency,[1],inactive
same,Potency,[2],inactive
same,Potency,[3],inactive
same,Potency,[20],inactive
same,Potency,[4],inactive
same,Potency,[5],inactive
same,Potency,[6],inactive
same,Potency,[7],inactive
same,Potency,[8],inactive
same,Potency,[9],inactive
same,Potency,[10],inactive
same,Potency,[11],inactive
same,activation,[12],-5.02% (inactive)
same,max response,[13],14.4%
same,Potency,[14],inactive
same,activation,[16],-0.32% (inactive)
same,Potency,[17],inactive
same,Potency,[18],inactive
same,Potency,[19],inactive
CC(/C=C/C=C(C)/C=C/C(=O)O)=C\C=C\C=C(C)\C=C\C=C(C)\C=C\C(=O)O,"viability change, negative = cytotoxic",[1],-97% (active)
same,Potency,[3],inactive
same,Potency,[5],inactive
same,Potency,[6],inactive
same,Potency,[7],inactive
same,Potency,[8],inactive
same,Potency,[9],inactive
same,Potency,[11],inactive
same,activation,[12],1.99% (inactive)
same,max response,[13],4.44%
same,Potency,[14],inactive
same,activation,[16],-5.5% (inactive)
same,Potency,[17],inactive
same,Potency,[18],inactive
CCCCC(CC)COCCCN (stereo not drawn),Potency,[1],inactive
same,Potency,[2],inactive
same,Potency,[3],inactive
same,Potency,[20],inactive
same,Potency,[4],inactive
same,Potency,[5],inactive
same,Potency,[6],inactive
same,Potency,[7],inactive
same,Potency,[8],inactive
same,Potency,[9],inactive
same,Potency,[10],inactive
same,Potency,[11],inactive
same,activation,[12],-4.42% (inactive)
same,max response,[13],1.27%
same,Potency,[14],inactive
same,Potency,[15],inactive
same,activation,[16],-2.34% (inactive)
same,Potency,[19],inactive
Nc1ccccc1O,Potency,[2],inactive
same,Potency,[20],inactive
same,Potency,[5],inactive
same,Potency,[6],inactive
same,Potency,[7],inactive
same,Potency,[8],inactive
same,Potency,[10],inactive
same,Potency,[11],inactive
same,activation,[12],7.62% (inactive)
same,max response,[13],23.5%
same,Potency,[14],inactive
same,Potency,[15],inactive
same,activation,[16],17.3% (inactive)
same,Potency,[17],15 µM (active)
same,Potency,[18],23.7 µM (active)
same,Potency,[19],inactive
CC(=O)OCc1ccc2c(c1)OCO2,Potency,[1],inactive
same,Potency,[2],inactive
same,Potency,[3],inactive
same,Potency,[20],inactive
same,Potency,[5],inactive
same,Potency,[6],inactive
same,Potency,[7],inactive
same,Potency,[8],inactive
same,Potency,[9],inactive
same,Potency,[10],inactive
same,Potency,[11],inactive
same,max response,[13],17.8%
same,Potency,[14],inactive
same,Potency,[15],inactive
same,activation,[16],-2.61% (inactive)
same,Potency,[17],inactive
same,Potency,[18],inactive
same,Potency,[19],inactive
O=C1OC(=O)c2ccccc21,Potency,[2],inactive
same,Potency,[3],inactive
same,Potency,[20],inactive
same,Potency,[4],inactive
same,Potency,[6],inactive
same,Potency,[7],inactive
same,Potency,[8],inactive
same,Potency,[9],inactive
same,Potency,[10],inactive
same,Potency,[11],inactive
same,activation,[12],8.87% (inactive)
same,max response,[13],-8.02%
same,Potency,[14],inactive
same,activation,[16],-3.66% (inactive)
same,Potency,[17],inactive
same,Potency,[18],inactive
same,Potency,[19],inactive
Nc1cc([N+](=O)[O-])ccc1O,Potency,[1],inactive
same,Potency,[2],inactive
same,Potency,[3],inactive
same,Potency,[20],inactive
same,Potency,[4],inactive
same,Potency,[5],inactive
same,Potency,[6],inactive
same,Potency,[7],inactive
same,Potency,[8],inactive
same,Potency,[9],inactive
same,Potency,[10],inactive
same,Potency,[11],inactive
same,activation,[12],-3.65% (inactive) and -4.48% (inactive)
same,max response,[13],-3.91% and 2.48%
same,Potency,[14],inactive
same,Potency,[15],inactive
same,activation,[16],-1.58% (inactive) and -3.77% (inactive)
same,Potency,[17],29.8 µM (active)
same,Potency,[18],29.8 µM (active)
Brc1cc(Oc2cc(Br)c(Br)c(Br)c2Br)c(Br)c(Br)c1Br,Potency,[2],inactive
same,Potency,[3],inactive
same,Potency,[20],inactive
same,Potency,[4],inactive
same,Potency,[5],inactive
same,Potency,[6],inactive
same,Potency,[7],inactive
same,Potency,[8],inactive
same,Potency,[9],inactive
same,Potency,[10],inactive
same,Potency,[11],inactive
same,activation,[12],-9.25% (inactive) and -1.53% (inactive)
same,max response,[13],21.6%
same,Potency,[14],inactive
same,Potency,[15],inactive
same,activation,[16],-8.15% (inactive) and -4.88% (inactive)
same,Potency,[17],inactive
same,Potency,[18],inactive
same,Potency,[19],inactive
CCCC(=O)OC(=O)CCC,Potency,[1],inactive
same,Potency,[2],inactive
same,Potency,[3],inactive
same,Potency,[20],inactive
same,Potency,[5],inactive
same,Potency,[6],inactive
same,Potency,[7],inactive
same,Potency,[8],inactive
same,Potency,[10],inactive
same,Potency,[11],inactive
same,max response,[13],16.4% and -19.3%
same,Potency,[14],inactive
same,Potency,[15],inactive
same,activation,[16],0.746% (inactive) and 0.239% (inactive)
same,Potency,[17],inactive
same,Potency,[18],inactive
same,Potency,[19],inactive
O=C(Cl)c1ccc([N+](=O)[O-])cc1,Potency,[2],inactive
same,Potency,[3],inactive
same,Potency,[20],inactive
same,Potency,[5],inactive
same,Potency,[6],inactive
same,Potency,[7],inactive
same,Potency,[8],inactive
same,Potency,[9],inactive
same,Potency,[10],inactive
same,Potency,[11],inactive
same,activation,[12],-2.19% (inactive)
same,max response,[13],-12.7%
same,Potency,[14],inactive
same,Potency,[15],inactive
same,Potency,[17],inactive
same,Potency,[18],inactive
same,Potency,[19],inactive
CN(C)c1ccc(Cc2ccc(N(C)C)cc2)cc1,Potency,[1],inactive
same,Potency,[2],inactive
same,Potency,[3],inactive
same,Potency,[20],inactive
same,Potency,[4],inactive
same,Potency,[5],inactive
same,Potency,[6],inactive
same,Potency,[7],inactive
same,Potency,[8],inactive
same,Potency,[9],inactive
same,Potency,[10],inactive
same,Potency,[11],inactive
same,activation,[12],7.64% (inactive) and -3.57% (inactive)
same,Potency,[15],inactive
same,activation,[16],6.8% (inactive) and -1.08% (inactive)
same,Potency,[19],inactive
Cc1ccc(S(N)(=O)=O)cc1,Potency,[1],inactive
same,Potency,[2],inactive
same,Potency,[3],inactive
same,Potency,[20],inactive
same,Potency,[4],inactive
same,Potency,[5],inactive
same,Potency,[6],inactive
same,Potency,[7],inactive
same,Potency,[8],inactive
same,Potency,[9],inactive
same,Potency,[10],inactive
same,Potency,[11],inactive
same,activation,[12],1.06% (inactive) and -7.61% (inactive)
same,max response,[13],-3.23% and -4.03%
same,Potency,[14],inactive
same,Potency,[15],inactive
same,activation,[16],-4.8% (inactive) and 0.0231% (inactive)
same,Potency,[17],inactive
same,Potency,[18],inactive
same,Potency,[19],inactive
C=CC(=O)CC,Potency,[1],inactive
same,Potency,[2],inactive
same,Potency,[3],inactive
same,Potency,[20],inactive
same,Potency,[4],inactive
same,Potency,[5],inactive
same,Potency,[6],inactive
same,Potency,[7],inactive
same,Potency,[8],inactive
same,Potency,[9],inactive
same,Potency,[10],inactive
same,Potency,[11],inactive
same,max response,[13],-11.5%
same,Potency,[14],inactive
same,Potency,[15],inactive
same,activation,[16],-1.3% (inactive)
same,Potency,[17],inactive
same,Potency,[18],inactive
same,Potency,[19],inactive
